Source: PubChem BioAssay AID590 (National Center for Advancing Translational Sciences (NCATS), 2007)
Screen size: about 59,000 compounds; about 6,500 (11%) were called active. Roughly 15% stayed inconclusive and do not appear here. Cut-off read from the data, not from the text of the source: active = max dye-equivalent concentration above about 10 nM; inconclusive = mostly about 1.1 nM to 9.6 nM; inactive = weaker than that. What follows is part of a selection rich in actives, with near analogues and random picks from the rest. Peptide text beside a SMILES is read from it.

Assay: qHTS Assay for Spectroscopic Profiling in A350 Spectral Region
Settings: Compound autofluorescence, 340/450 nm, Alexa 350 dye-equivalents; stronger effect = higher value

Compound | max dye-equivalent concentration
CCN(CC)C(=O)c1sc(NC(=O)c2ccco2)c(C#N)c1C | inactive
CN(C)c1nc2n(c(=O)n1)CCO2 | inactive
Cc1cc(NC(=O)Cn2nc(C(F)(F)F)c3c2CCCC3)no1 | inactive
NC1(C(=O)OCc2ccccc2)CCCC1 | inactive
CCOC(=O)C1C(=O)NC(N2CCN(c3ccccc3)CC2)=NC1c1ccco1 (centres undefined) | inactive
Cc1noc(C)c1CSc1nnc2ccc3ccccc3n12 | inactive
Cc1nnc(SCC(=O)N2CCc3ccccc32)n1-c1ccccc1 | inactive
COCCNC(=O)c1snc2ccc(Cl)cc12 | 46 nM (active)
COc1ccc(OCC(=O)OCCN(C)C)cc1 | inactive
CCN(CC)S(=O)(=O)c1ccc(NC(=O)CN(c2cccc(F)c2)S(C)(=O)=O)cc1 | inactive
Cn1c(CCN2CCCCCC2)nc2cc(NC(=O)Nc3ccccc3)ccc21 | inactive
COc1ccc2[nH]c3c(=O)n(Cc4ccco4)cnc3c2c1 | 55 nM (active)
COc1cccc(N2C(=O)CC(N3CCN(S(=O)(=O)c4ccccc4)CC3)C2=O)c1 (centres undefined) | inactive
CCCOP(=O)(c1ccc(N(C)C)cc1)C(O)c1cc(OC)c(OC)c(OC)c1 (centres undefined) | inactive
COc1ccc(-c2cc(C(=O)NC(C(=O)O)C(C)C)c(C)o2)cc1OC (centres undefined) | inactive
CC(C)OC(=O)c1cc(NC(=O)C2C3CCC(O3)C2C(=O)O)cc(C(=O)OC(C)C)c1 (centres undefined) | 13 nM (active)
CC1(C)Cc2ccccc2-c2nnc(-c3cccc(O)c3)n21 | inactive
CC(=O)NC(C(=O)NCC(N)=O)C(C)C (centres undefined) (HELM PEPTIDE1{[ac].[CC(C)C(N[*:1])C(=O)[*:2]].G.[am]}$$$$V2.0) | inactive
Oc1c(Br)cc(CN(Cc2cc(Br)c(O)c(Br)c2)C2CCCCC2)cc1Br | inactive
CCOC(=O)c1cccc(NC(=O)CCc2c(C)nc3ncnn3c2C)c1 | inactive
COc1ccc(C(=O)n2nc(-c3ccc(C)cc3)nc2N)cc1OC | 31 nM (active)
CC(=O)N1CCN(C(=O)Nc2cccc(C(F)(F)F)c2)CC1 | inactive
CCOC(=O)c1cc2cc(C)ccc2[nH]1 | inactive
Cc1ccc(-c2c3c(=O)n(C)c(=O)n(C)c3cn2-n2cnnc2)cc1 | inactive
COc1ccc(-n2c(SCC(=O)OC(C)C)nnc2-c2ccccn2)cc1 | inactive
CCc1cc2c(=O)c(-c3ccon3)c(N)oc2cc1OC | inactive
CNc1nc(-c2ccccc2OC)nc2ccccc12 | inactive
CCCc1cc(=O)oc2c(C)c(O)c(CN3CCCCC3)cc12 | 8800 nM (active)
O=C(Nc1cc(C(F)(F)F)ccc1Cl)c1cc(C2CC2)on1 | inactive
